Reference: the supplement of paper PMC12632987

Biological target: GABARAPL2, P60520
Assay: median log2 fold change of GCK-ALFA target abundance (FLAG IP / Myc IP barcode read proportion) (log2 ratio); each designed protein is fused to an ALFA-tag nanobody in HEK293 cells to bring the named protein to FLAG-tagged glucokinase (GCK); Myc marks an untargeted standard; higher = target protein stabilised (more abundant)
Conditions: target protein: 3xFLAG-MCP-GCK-ALFA reporter; HEK293 landing pad (RPLP)
Outline: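 An ALFA-nanobody-fused binder library was recombined into HEK293 landing-pad cells and induced with 2 μg mL^−1 doxycycline. Cells were transfected with a plasmid expressing a FLAG-tagged target and a Myc-tagged standard. After 48 h, lysates underwent anti-FLAG and anti-Myc immunoprecipitation, and circular RNA barcodes were reverse transcribed, amplified and sequenced. Target abundance is the per-binder median log2 ratio of FLAG to Myc barcode read proportions. Barcodes needed ≥10^−7 proportion in both replicates, binders ≥3 barcodes per replicate, and a 10^−6 pseudocount was added; the two replicates were pooled.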

GABARAPL2, P60520, sequence (P60520 whole entry, the tested form may be a part): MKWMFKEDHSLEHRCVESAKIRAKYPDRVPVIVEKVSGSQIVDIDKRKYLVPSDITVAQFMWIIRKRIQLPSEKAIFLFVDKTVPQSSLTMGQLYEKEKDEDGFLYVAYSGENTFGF

Row | Binder | median log2 fold change
1 | GBRAPL2_175_7333 (protein) SARQELVKRIRDLLLKLAEKADDETQDLLLAAAALLEEGGEENLKRALELVKEAAKEEKNDATLQQAAAELAAALALLIEGKPVEEAQKEIDAAAKLLAK | 0.119
2 | GBRAPL2_53_7347 (protein) MIEIDIAHPDKEVMAETLEEIFDVLKKAGVEAKVTVTTENGEVIVLEGDLDEIKEKVVELAKKTNILVTIELPEDAEEVVEEIIDIALEKGAAVSVDGLE | -0.185
3 | GBRAPL2_53_7350 (protein) MYVIEIAHPDKETLAKAIEAIFDKLIEAGVEAKITVTLEDGTVIKLEGSLEEQKKKAVALAKETNVLVEIELPDSAKEVVEELEDIALKEGATVSVEKLE | 0.177
4 | GBRAPL2_175_7336 (protein) SLKDEVLAALIEALELLAEKANDEVQDLLEAAMALLEVDGESALPQVAKLLEEAAKEAKDNPELQKLLKELAAAAKEAAEGGDLEEILARAQAIIKEIKA | 0.166
5 | GBRAPL2_43_7342 (protein) MTEIEKKAIEEAREALEEKLDLDGVKEYEEEVEIRKEGDRTIAIVKATSKETGKEYYAVAVYDKNGELLVVVVSSDLERALKAAEDLIELGERDTYVLLP | 0.125
6 | GBRAPL2_53_7354 (protein) MIAIEIGHPNKEVMVEALKKVFEIIKKAGEKVEVEVTLEDGTVIKLEGSVEEIEEKVLELAKKQPILVTIYLPEKNEELVEEIEDAALEAGATVSVEELP | 0.166
7 | GBRAPL2_53_7355 (protein) MVEIDIGHPDKEVMVKALEEVFDLIEKAGAEVEVIVTKEDGTVIKLTGSVEEIREKVIALAREQPILVTILLKEKNEKLVEEMVDAALKAGATVSVEELP | 0.379
8 | GBRAPL2_175_7340 (protein) SAYEALLKEIIKLLLELSEKANDEVSDLLDAAAAVLETDGLAAAGRAAALVAEASKEAADNPQLQAALAKLAAALKALAAGAAPEEVEKLLKEAKAITKK | 0.217
9 | GBRAPL2_175_7335 (protein) SKKEEAIKKLIEALELLAEKANDEVQDLLEAAAAVLELDGESGIEQAAKIVKQAAKDAKDNPELQKLLKELAKALKLLAEGGDIEEVIKKAEKIIKELKK | 0.0436
10 | GBRAPL2_175_7331 (protein) SATEEALKRIAELLERLAERLDGEASDLLLAAAALVEQQGVAAAARAAELVKEAAKLVADDPRLRAALEELAAALKLLAAGAAVEEVQAEIDRAEALLEA | 0.0704
11 | GBRAPL2_175_7334 (protein) SALDELLARLAALLDELSERADDETADLLDAAMALLELEGAAAAARVAELLREAAELAADNPRLRAALEELARAAALIAEGAAPEEVQAELDRAAALLAE | 0.086
12 | GBRAPL2_151_7326 (protein) SELERLLEKLKELLEKLEKLVEEAAKKDPSHEIELETLVGGAEADLLLAEEAPNDEEKRRFLKEAAELIKDAAELIAKITGSEEAKKLAEEAREILKELE | 0.164
13 | GBRAPL2_175_7330 (protein) SALEELLKRLAELLEELAEKLDDEASDLLLAAAALIEQDGVAAAKRAAELVKEAAKKVKDNPKLQAALEELAAALELIAAGKAPEEVKAELEKAEALLKE | 0.207
14 | GBRAPL2_53_7349 (protein) MYEVEIAHPDKEVLAAAIEAIFDKIEEAGVEAEVEVTLEDGTVIKLEGPIEEQKEEAVALAKETDVLVTIKLPDEAEELVEELEDIALEKGATVSVEKLE | 0.0915
15 | GBRAPL2_53_7353 (protein) MIEVDIAHPDPEVMARALEKIFDIIKEAGQKVTVTVTTEDGTVITLTGDIDTIRAETVALAKQQPILVRIELEEEDEEVAEKVVDAALEEGATVSVERVE | 0.275
16 | GBRAPL2_53_7346 (protein) MKKVDIAHPDKEKLAKTLEEIFKILEENGVKAKVTVTTEDGNVIVLEGDLEEIREKTVKLAKETEVLVEIELPDDAEETVEKIIDVALKNGATVSVDGLE | 0.2

Row | Binder | median log2 fold change
17 | GBRAPL2_175_7341 (protein) AAYEKLLKEIIELLDELAEKADDEVSDLLEAAAAVLETDGLAGAGRAAKLVAEAAKEAADNPKLQAALKEVAAALKAIADGAAPEEVEKLLKKAKAILKE | 0.142
18 | GBRAPL2_53_7348 (protein) MYVVEIAHPDRDVLAAAIEAVFDLIEEAGVEAEVTVTLEDGTVIKLEGPISEVKERAVALAKETDVLVEIKLPDEAEEVVEELEDIALEKGATVSVEKLE | 0.152
19 | GBRAPL2_175_7339 (protein) AAYEKLLAEIIELLLEIAEKANDEVSDLLEAAAAVLETDGLAGAERAARLVKEAAEEAKDNPQLQEALKLIAEALKALAAGAAPEEVKKLLDKAKEVLKK | 0.22
20 | GBRAPL2_151_7323 (protein) SELEKLLKEAKKLLKKLEKLVKEAAKKDPKYETELETLVGGAEADLILAEEAKNDEEKREHLKRAAELIADAAELIAKITGSEEAKKLAEEAKELLKKLE | 0.39
21 | GBRAPL2_53_7356 (protein) MLELEIAHPDKEIMAKAVEEIFNLLKEENVEAEVTVTTENGEVIKLTGDIEEIKKKVVELAKKQPILVSIKLPDSAEEVVEKMEDIALELGATVSVSRLE | 0.229
22 | GBRAPL2_175_7329 (protein) SERDELIKRLAELLEKLAEEVDGEASDLLLAAAALLEEEGIEAAKRVAELLKEAAKEIEGNEKLKKAAEALAEAAKLLAEGAPAEEVQKKLEEAEKLLKE | 0.194
23 | GBRAPL2_175_7327 (protein) SEMEELIKRLVELLLRLAEKLDGLASDLLLAAAALLEEEGVDAAKRAAELVKEAAKEIKDNPKLKAAAEELARALKLIAEGAPPEEVKKELEKAEKLLEE | 0.118
24 | GBRAPL2_53_7343 (protein) MIEVDIAHPDKEVMAAAVEAVFDILERAGVEARVTVTKEDGTVVELEGPLEEVRAQAVALAKATEVLVRIELPDEAEEVVEEIEDEALAKGATVSVERIP | 0.199
25 | GBRAPL2_53_7345 (protein) MIVVDVAHPDKEVMAEAVEAIFDILEENGVEAKVTVTLEDGTVVELEGPLDEVRKKAVELAKKSEVLVEIELPDSAEETVEKLEDVALEKGATVSVERIP | 0.0792
26 | GBRAPL2_175_7337 (protein) SLEDEVLEALIEALELLSEKADDEVSDLLDAAMALLETDGRAALPRVAELLKKASEEAKDNPELSALLEELAAAAKEFAEGGDLEEILKKAKEIIKKIKA | 0.0611
27 | GBRAPL2_175_7332 (protein) SAREELVKRLAELALRLAEKADDETEDLLLAAAALLEEGGEENLKRAAELIKEAAKEIKDDERLKKAAAELAEAAELLIAGEDVEKAEEELRKAEELLEK | 0.136
28 | GBRAPL2_151_7324 (protein) SELEKLLKELKKLLEELEKLVKEASEKYPEYSIELETLAGGAEADILLAEEAKNDEEKRKYLKRAAELIADAAKLIAEITGDERAKKLAEEAKKILKELE | 0.242
29 | GBRAPL2_53_7344 (protein) MIEVDIAHPDKEVMAKAVEAVFDILEEAGVEAEVEVTKEDGTVERLRGPLEEVREKAVKLAKETEVLVTIRLPDSAEEVVEKIEDEALKHGATVSVKRLE | 0.23
30 | GBRAPL2_53_7351 (protein) MYRVLIGHPDKEVMVKALEKVFEILEEAGVEAKVKVTKEDGTVIELEGPIKEIKEETLKLAKEQPILVEIELPDEAEEVVEKIVDAALEAGATVSVEKVE | 0.157
31 | GBRAPL2_151_7325 (protein) SELDELLKKLKELLERLEKLVKEAAKEKPEYETTLETLVGGAEADLLLAEEAENDEEKRRHLKEAAELIRDAAEEIAKITGKEEAKKLAEEAKKLLKELE | 0.129
32 | GBRAPL2_175_7338 (protein) AARAALLARIIELLDELAERADDEVADLLDAAAAVLEEEGEAGAERAARLVAEAAREAADDPRLRAALEAVAAALAALAAGAAPAEVQALLDEAEAILAE | -0.358
